Reference: the supplement of paper PMC10849652
Targets with a hit are over-represented here; the source holds about 7,900 in all. About 0.6% of all pairs of compound and target were hits.

The targets below were run with c1cn2cc(-c3ccc4cn[nH]c4c3)nc(Nc3ccc(N4CCOCC4)cc3)c2n1 [entospletinib] (assay: log2 fold change, soluble protein after heating vs DMSO (PISA); higher = thermal stabilisation; K562 cells, 10 uM, 30 min; active = over 0.2 and 3.5 SD of the protein, either way, in both replicates (recomputed)).
In short: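 Aliquots of K562 cells (2×10^6 cells/mL) treated with 10 μM compound for 30 min were heated for 3 min over 48°C-58°C. After pooling and extraction in PBS with 0.5% NP-40 at 4°C, soluble protein from a 21,000xg, 90 min spin was quantified by TMTpro 16plex LC-MS/MS with channel sums equalised. Thermal stability is expressed against control samples, from duplicates, as a log2 fold change.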

Chain of UniProt B2RBV5 (B2RBV5 whole entry, looked up): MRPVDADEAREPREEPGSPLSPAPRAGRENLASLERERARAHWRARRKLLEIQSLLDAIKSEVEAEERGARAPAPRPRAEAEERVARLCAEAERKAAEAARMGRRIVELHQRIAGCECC
Chain of UniProt Q9NXX6 (Q9NXX6 whole entry, looked up): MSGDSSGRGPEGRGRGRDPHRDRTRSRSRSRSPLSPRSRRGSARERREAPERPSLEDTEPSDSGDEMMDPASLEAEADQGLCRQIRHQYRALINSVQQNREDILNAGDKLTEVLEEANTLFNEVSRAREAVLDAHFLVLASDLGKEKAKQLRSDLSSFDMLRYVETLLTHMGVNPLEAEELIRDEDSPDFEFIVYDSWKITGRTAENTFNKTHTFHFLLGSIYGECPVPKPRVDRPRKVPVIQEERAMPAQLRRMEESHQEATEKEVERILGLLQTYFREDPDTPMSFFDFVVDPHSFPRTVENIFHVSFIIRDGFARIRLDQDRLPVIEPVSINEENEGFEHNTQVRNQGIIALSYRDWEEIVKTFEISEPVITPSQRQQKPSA
Chain of UniProt P48645 (P48645 whole entry, looked up): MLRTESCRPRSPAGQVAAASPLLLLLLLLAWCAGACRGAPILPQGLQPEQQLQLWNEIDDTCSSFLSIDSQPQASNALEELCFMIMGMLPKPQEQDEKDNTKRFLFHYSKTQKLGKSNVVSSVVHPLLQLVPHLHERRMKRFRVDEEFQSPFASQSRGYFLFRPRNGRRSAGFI
Chain of UniProt Q9BVC4 (Q9BVC4 whole entry, looked up): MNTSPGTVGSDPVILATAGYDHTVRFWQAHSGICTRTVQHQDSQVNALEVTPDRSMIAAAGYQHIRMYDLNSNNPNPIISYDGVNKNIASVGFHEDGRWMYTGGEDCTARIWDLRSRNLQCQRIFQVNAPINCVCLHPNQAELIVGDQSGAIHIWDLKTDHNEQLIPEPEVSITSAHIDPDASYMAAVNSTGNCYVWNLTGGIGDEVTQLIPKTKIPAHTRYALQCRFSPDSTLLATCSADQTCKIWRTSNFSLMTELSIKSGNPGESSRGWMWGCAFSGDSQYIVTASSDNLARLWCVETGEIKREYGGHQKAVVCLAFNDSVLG
Chain of UniProt P11586 (P11586 whole entry, looked up): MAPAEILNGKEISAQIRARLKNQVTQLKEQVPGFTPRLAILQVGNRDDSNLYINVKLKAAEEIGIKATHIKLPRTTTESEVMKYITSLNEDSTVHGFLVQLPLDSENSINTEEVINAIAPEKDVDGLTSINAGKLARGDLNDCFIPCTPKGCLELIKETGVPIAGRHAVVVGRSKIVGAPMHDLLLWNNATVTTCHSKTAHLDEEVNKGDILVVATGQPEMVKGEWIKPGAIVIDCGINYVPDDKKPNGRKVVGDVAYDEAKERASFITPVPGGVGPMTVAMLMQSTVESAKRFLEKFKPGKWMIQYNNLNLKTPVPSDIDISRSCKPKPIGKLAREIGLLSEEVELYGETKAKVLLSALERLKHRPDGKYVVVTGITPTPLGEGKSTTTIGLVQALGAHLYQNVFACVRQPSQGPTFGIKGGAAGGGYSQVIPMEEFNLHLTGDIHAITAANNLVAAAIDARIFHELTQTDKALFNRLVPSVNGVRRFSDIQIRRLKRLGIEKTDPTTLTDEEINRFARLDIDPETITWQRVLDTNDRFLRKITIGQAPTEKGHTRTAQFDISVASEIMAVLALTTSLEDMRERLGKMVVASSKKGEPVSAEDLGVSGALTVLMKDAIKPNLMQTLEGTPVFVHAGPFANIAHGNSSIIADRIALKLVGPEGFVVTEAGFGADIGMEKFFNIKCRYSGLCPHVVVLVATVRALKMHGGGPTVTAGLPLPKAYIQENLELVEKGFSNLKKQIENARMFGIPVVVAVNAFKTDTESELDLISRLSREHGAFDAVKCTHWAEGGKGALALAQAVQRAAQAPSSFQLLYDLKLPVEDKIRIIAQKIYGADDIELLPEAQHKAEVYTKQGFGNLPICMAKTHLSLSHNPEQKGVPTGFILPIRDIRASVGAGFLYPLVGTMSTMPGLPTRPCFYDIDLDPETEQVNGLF
Chain of UniProt Q96T76 (Q96T76 whole entry, looked up): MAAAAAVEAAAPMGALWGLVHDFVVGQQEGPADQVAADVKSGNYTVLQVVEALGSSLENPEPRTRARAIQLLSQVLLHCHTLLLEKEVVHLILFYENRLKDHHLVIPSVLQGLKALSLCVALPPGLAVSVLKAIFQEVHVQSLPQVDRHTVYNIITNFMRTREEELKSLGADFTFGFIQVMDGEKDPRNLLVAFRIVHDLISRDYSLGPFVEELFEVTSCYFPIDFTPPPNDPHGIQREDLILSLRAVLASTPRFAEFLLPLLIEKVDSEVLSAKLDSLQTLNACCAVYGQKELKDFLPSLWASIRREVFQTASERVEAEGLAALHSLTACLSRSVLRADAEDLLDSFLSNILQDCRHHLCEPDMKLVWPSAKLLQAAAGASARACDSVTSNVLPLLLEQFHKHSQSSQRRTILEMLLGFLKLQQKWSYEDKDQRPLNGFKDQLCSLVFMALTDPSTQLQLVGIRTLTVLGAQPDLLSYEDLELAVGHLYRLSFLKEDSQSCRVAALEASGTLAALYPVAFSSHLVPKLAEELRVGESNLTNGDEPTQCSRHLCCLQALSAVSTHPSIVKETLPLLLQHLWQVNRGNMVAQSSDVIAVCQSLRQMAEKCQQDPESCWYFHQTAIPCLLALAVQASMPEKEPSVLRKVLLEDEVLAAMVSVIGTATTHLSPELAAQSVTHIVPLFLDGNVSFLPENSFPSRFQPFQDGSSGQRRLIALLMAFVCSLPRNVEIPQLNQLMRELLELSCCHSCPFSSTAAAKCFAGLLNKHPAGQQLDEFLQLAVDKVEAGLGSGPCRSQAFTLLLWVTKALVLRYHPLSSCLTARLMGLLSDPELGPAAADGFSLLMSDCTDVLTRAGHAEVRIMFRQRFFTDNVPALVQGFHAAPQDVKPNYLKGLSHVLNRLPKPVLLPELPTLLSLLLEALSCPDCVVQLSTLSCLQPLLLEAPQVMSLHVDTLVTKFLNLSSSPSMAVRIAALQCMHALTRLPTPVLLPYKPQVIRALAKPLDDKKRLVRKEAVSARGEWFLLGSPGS
Chain of UniProt Q96D46 (Q96D46 whole entry, looked up): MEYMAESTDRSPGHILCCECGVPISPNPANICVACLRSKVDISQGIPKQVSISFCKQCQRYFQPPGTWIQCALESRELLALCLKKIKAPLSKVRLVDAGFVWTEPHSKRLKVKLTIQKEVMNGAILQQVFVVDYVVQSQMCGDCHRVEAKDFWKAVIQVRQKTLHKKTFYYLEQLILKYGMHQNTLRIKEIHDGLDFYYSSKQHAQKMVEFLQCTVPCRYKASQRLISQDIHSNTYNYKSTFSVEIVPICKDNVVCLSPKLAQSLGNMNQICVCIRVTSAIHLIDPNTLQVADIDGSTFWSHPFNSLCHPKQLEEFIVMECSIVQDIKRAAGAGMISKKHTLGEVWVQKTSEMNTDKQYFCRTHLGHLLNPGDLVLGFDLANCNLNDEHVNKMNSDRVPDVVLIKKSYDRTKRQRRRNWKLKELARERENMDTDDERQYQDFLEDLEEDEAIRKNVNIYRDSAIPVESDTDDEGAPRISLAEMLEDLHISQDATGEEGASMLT
Chain of UniProt Q13153 (Q13153 whole entry, looked up): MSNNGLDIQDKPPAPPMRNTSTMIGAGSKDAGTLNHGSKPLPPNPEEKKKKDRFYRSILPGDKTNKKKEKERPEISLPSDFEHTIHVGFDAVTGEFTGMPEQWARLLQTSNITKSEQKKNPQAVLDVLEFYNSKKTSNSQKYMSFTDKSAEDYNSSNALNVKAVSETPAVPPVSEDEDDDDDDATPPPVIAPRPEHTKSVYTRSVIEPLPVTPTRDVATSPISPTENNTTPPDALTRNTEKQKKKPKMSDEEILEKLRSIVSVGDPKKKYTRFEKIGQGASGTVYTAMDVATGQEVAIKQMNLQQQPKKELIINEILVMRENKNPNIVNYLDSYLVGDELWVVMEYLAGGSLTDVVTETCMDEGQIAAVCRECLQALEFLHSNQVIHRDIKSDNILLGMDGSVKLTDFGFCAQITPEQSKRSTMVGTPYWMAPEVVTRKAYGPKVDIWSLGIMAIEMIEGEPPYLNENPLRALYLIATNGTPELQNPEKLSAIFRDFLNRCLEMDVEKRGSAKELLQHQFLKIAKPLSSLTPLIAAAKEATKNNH
Chain of UniProt Q99747 (Q99747 whole entry, looked up): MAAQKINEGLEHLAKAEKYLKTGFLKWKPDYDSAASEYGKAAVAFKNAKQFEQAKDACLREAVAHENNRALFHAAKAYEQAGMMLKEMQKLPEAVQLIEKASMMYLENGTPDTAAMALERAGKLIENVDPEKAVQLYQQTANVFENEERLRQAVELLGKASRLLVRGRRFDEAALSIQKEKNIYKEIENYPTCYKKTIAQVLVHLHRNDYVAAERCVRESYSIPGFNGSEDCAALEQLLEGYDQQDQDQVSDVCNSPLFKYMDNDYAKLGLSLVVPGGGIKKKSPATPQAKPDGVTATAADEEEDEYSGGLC
Chain of UniProt O75052 (O75052 whole entry, looked up): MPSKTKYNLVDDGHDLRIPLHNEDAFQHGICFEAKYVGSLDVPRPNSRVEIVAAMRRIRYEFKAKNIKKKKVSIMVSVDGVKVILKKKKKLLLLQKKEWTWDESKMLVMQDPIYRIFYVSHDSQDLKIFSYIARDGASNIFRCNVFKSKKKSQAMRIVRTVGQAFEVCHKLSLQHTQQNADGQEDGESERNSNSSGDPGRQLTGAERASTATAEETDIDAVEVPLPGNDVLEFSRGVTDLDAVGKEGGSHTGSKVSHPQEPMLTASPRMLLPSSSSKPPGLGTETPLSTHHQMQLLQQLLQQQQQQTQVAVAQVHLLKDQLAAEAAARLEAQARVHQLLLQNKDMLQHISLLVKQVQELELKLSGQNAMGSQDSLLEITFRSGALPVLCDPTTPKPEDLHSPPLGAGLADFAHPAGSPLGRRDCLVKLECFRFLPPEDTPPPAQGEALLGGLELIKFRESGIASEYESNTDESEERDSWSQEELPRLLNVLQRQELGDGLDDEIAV
Chain of UniProt O95182 (O95182 whole entry, looked up): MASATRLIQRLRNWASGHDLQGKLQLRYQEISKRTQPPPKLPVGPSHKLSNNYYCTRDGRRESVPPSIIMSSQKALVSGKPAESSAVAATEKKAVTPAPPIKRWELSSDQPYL

log2 fold change, inactive:
MRFAP1 (UniProt Q9Y605) 0.005, PAK1 isoform 2 (UniProt Q13153) -0.02, NA (UniProt B2RBV5) -0.058, NCAPD2 (UniProt Q15021) 0.031, OTULIN (UniProt Q96BN8) 0.1, MTHFS (UniProt P49914) 0.127, MRPS26 (UniProt Q9BYN8) 0.078, MRPS10 (UniProt P82664) 0.054, MRPS22 (UniProt P82650) 0.057, NMD3 (UniProt Q96D46) -0.001, MTOR (UniProt P42345) -0.012, MRPS18B (UniProt Q9Y676) 0.028, MRPS24 (UniProt Q96EL2) 0.086, NCL (UniProt P19338) 0.102, MRPS9 (UniProt P82933) 0.087, NOS1AP (UniProt O75052) -0.337, NIPSNAP3B (UniProt Q9BS92) -0.03, NCOR1 (UniProt O75376) 0.067, NUP85 (UniProt Q9BW27) 0.005, NSMCE4A (UniProt Q9NXX6) -0.048, MLST8 (UniProt Q9BVC4) -0.06, NEK3 (UniProt P51956) -0.002, MRPS35 (UniProt P82673) 0.036, NAPG (UniProt Q99747) 0.037, MMS19 isoform 8 (UniProt Q96T76) 0.033, NPM3 (UniProt O75607) 0.008, MTHFD1 (UniProt P11586) 0.055, NMU (UniProt P48645) 0.078, NDUFA7 (UniProt O95182) 0.027, NCAPG (UniProt Q9BPX3) 0, PAAF1 (UniProt Q9BRP4) -0.023, MSH3 (UniProt P20585) -0.095, NOSIP (UniProt Q9Y314) -0.146, MRPS12 (UniProt O15235) 0.15
